Measurements from PubChem BioAssay AID463165 (Johns Hopkins Ion Channel Center, 2010).
Among all 310,000 compounds or so, about 1,400 (0.45%) were called active.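 The calls were made as follows: active = B-score, a plate-corrected calcium signal, over three deviations above library mean, with baseline fluorescence within five deviations of library mean; inactive = the rest.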 The full list was thinned out, with actives kept by preference.

Each molecule was assayed against Regulator of G-protein signaling 4 (Homo sapiens) (UniProt P49798) (assay: RGS4 inhibitors, primary screen, cell-based, HEK293 M3R inducible RGS4, calcium flux (AID 463165;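 also: RGS4 expression induced by doxycycline in cells with stable M3 receptor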;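 as to B-score: B-score is computed from the integrated fluorescence ratio over baseline after carbachol; higher B-score means a larger calcium signal and so more RGS4 inhibition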)). Conditions: Fluo-4 calcium flux, at 10 µM; B-score: hits give high values unless noted; outcome: triggered by carbachol at its EC20 unless noted.
Chain of Regulator of G-protein signaling 4 (Homo sapiens) (P49798 whole entry, looked up): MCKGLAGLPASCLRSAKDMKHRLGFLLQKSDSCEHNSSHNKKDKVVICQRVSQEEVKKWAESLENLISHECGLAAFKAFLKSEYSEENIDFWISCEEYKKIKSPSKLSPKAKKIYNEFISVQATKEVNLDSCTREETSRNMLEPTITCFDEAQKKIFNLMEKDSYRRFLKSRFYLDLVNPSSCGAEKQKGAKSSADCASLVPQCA

| Structure (SMILES) | outcome | B-score |
| --- | --- | --- |
| CC(C)c1ccc(OCC(=O)N2CCCN(C)CC2)cc1 | inactive | – |
| Cc1cccc(N2C(=O)NC(=O)/C(=C\c3cnn(-c4ccccc4)c3)C2=O)c1 | inactive [setting not given] | – |
| O=C1NC(=O)N(c2ccc(F)cc2)C(=O)/C1=C/c1ccc2c(c1)CCCN2Cc1ccccc1 | inactive [setting not given] | – |
| CC1CCC(N(C)C2CCN(C)CC2)CC1 (stereo not given) | inactive | – |
| O=C(N/N=C/c1c(O)n(Cc2ccccc2)c(=O)[nH]c1=O)c1ccccc1 | – | 5.25 (active) |
| Cc1cc(/C=C2/C(=O)NC(=O)N(Cc3ccco3)C2=O)c(C)n1-c1ccc(C(=O)O)cc1 | inactive [setting not given] | – |
| CN(C)CC1Oc2ccccc2OC1(O)c1ccccc1 (stereo not given) | inactive | – |
| O=C(N/N=C/c1c(O)n(C2CC2)c(=S)[nH]c1=O)c1ccccc1 | inactive [setting not given] | – |
| COC(=O)C1=C(c2ccccc2)C[C@@H]2CC[C@H]1N2C(=O)NCc1ccco1 | inactive | – |
| CC(C)(C)c1ccc(OC(=O)N2CCCCC2)cc1 | inactive | – |
| O=C1NC(=O)N(Cc2ccco2)C(=O)/C1=C\c1ccc(-c2ccc(F)cc2)o1 | – | 15.5 (active) |
| Cc1ccc2c(c1)=C/C(=C\c1c(O)[nH]c(=O)[nH]c1=O)C(=O)N=2 | – | 5.31 (active) |
| COC(=O)CN1C(=O)C2(C(C(=O)OC)=C(N)Oc3ccccc32)C2=C1CC(C)(C)CC2=O (stereo not given) | inactive | – |
| O=C(CCNS(=O)(=O)c1ccccc1)Nc1ccc(Cl)cc1C(=O)c1ccccc1 | inactive | – |
| O=C1NC(=O)N(c2ccccc2)C(=O)/C1=C/c1ccc([N+](=O)[O-])s1 | – | 4.87 (active) |
| O=C1N=c2ccccc2=C/C1=C\c1c(O)[nH]c(=S)[nH]c1=O | inactive [setting not given] | – |
| O=C1NC(=O)N(Cc2ccco2)C(=O)/C1=C\c1cccn1CCOc1ccccc1 | inactive [setting not given] | – |
| C=CC12CN(C)[C@@H]3C4CO[C@H](C[C@H]41)[C@]1(C(=O)Nc4ccccc41)[C@@H]32 (stereo not given in full) | inactive | – |
| O=c1[nH]c(=O)n(Cc2ccccc2)c(O)c1/C=N/Nc1c(F)c(F)c(F)c(F)c1F | inactive [setting not given] | – |
| O=c1[nH]c(O)c(C=Nc2cc(F)cc(F)c2)c(=O)[nH]1 | inactive [setting not given] | – |
